The record followed here is PubChem BioAssay (Tox21).

Results filed as inconclusive are left out. Entries that show only a call come without a potency. Activity calls are given as the source filed them. The call rests on the fitted dose curve; in most records, active means well fitted curve in the direction sought with a large enough effect in the repeat runs; inconclusive means weak or mixed curves; inactive means no such curve, though single readings can be large; an effect the other way counts as inactive or inconclusive.

The nature of one assay: qHTS assay to identify small molecule antagonists of the retinoid acid receptor (RAR) signaling pathway - cell viability counter screen (AID 1159551). Further: nearly all actives have a fitted effect of over 35% in size. The conditions noted are these: C3RL4 cells viability, ATP luminescence (CellTiter-Glo), 6 h; series mostly up to 92.4 µM. Put shortly:
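C3RL4 RARE-luciferase line; cpds + retinol 1 uM final, 6 h, 37 C/5% CO2; CellTiter-Glo ATP luminescence, 30 min RT.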
(In general: qHTS replaces the single test concentration by a dilution series.)
For `CC(C)(O)c1cnn2c(-c3ccc(F)c(-c4c(F)cccc4C#N)c3)cnc2n1`, the Potency entry is “inactive”. On the same count and under the same terms, under `COc1ccc(N)cc1N` stands “inactive”. As to `CC(C)CCCCCCCOP(=O)(Oc1ccccc1)Oc1ccccc1`, the Potency entry is “inactive”. With `C[C@]12CC[C@H](O)C[C@H]1CC[C@@H]1[C@@H]2C[C@@H](O)[C@]2(C)[C@@H](C3=CC(=O)OC3)CC[C@]12O`, the Potency entry was “inactive”.

Another assay in a line: qHTS assay to identify small molecule antagonists of the retinoic acid receptor (RAR) signaling pathway (AID 1159552; further: nearly all actives have a fitted effect of over 50% in size; further: potency means the concentration at half of the fitted maximal effect). Particulars: C3RL4 RARE luciferase reporter, retinol-stimulated, 6 h; series mostly up to 92.4 µM. Put shortly:
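C3RL4 RARE-luc cells, overnight plating; retinol 1 uM final added right after compound; 6 hr 37 C; luciferase read at 30 min RT.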
With `CCCCCCCCc1ccc(O)cc1`, the Potency entry was “inactive”. `CC1(c2ccc(Oc3ccccc3)cc2)OC(=O)N(Nc2ccccc2)C1=O` (centres undefined): the Potency is 27.5 µM (active). For `CC(C)(C)C(O)/C(=C\c1ccc(Cl)cc1Cl)n1cncn1` (centres undefined), the Potency was 58.7 µM (active).

With `CC(=O)O[C@H]1CC[C@@]2(C)C(=CC[C@@H]3[C@@H]2CC[C@]2(C)C(=O)CC[C@@H]32)C1`, the Potency result is “inactive”.

Regarding `Nc1ccc(Sc2ccc(N)cc2)cc1`, the Potency entry was “inactive”.

As for `O=CC(Br)(Br)Br`, the Potency is 27.2 µM (active). Regarding `O=C(CCl)C(Cl)Cl`, the Potency is 15.5 µM (active). With `CC(C)(C)c1cc([N+](=O)[O-])cc(C(C)(C)C)c1O`, the Potency was 15.4 µM (active). In the case of `ClC1=C(Cl)[C@]2(Cl)[C@@H]3[C@@H]4C[C@@H]([C@H]5O[C@@H]45)[C@@H]3[C@@]1(Cl)C2(Cl)Cl`, the Potency was 27.3 µM (active). Regarding `N#Cc1ccc(O)cc1`, the Potency entry is “inactive”. Consider `N#Cc1c(-c2ccc(Cl)cc2)[nH]c(C(F)(F)F)c1Br`, for which the Potency is 0.545 µM (active).

As for `CCCCCCCCCCCCCCC(Br)C(=O)O` (centres undefined), the Potency entry was “inactive”. On the same count and under the same terms, under `Fc1ccc(Oc2ccnc3cc(Cl)cc(Cl)c23)cc1` stands “inactive”; under `CNC(C)Cc1ccc2c(c1)OCO2` (centres undefined), “inactive”; under `CC[C@H]1C[C@@H]2C[C@H]3c4[nH]c5ccc(OC)cc5c4CCN(C2)[C@@H]13`, “inactive”.
